Screens deposited in PubChem BioAssay by several laboratories.
NR3A LBD binder: modulates the human NR3A ligand-binding domain | 340,000 tested, 2.5% active | NR3A LBD differential scanning fluorimetry, Tm shift; 0% = protein alone, 100% = glycine-bound protein | AID 1259313 | Tm shift relative to glycine control, % at 25 µM;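 active = melting temperature shift of at least 10% of the positive control shift, at one fixed dose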
sPLA2-III inh: Blocks human group III sPLA2 activity; Q9NZ20; QFRET BODIPY PC-A2 liposome hydrolysis, fluorescence; inhibition, % at 12.2 µM; 370,000 tested, 0.56% active; AID 743126;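 active = inhibition above mean plus 3 SD of compounds lying within the high and low control bounds, cut at about 19% in these data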
ADAM10 inh: inhibits human ADAM10. O14672. recombinant ADAM10, EDANS/DABCYL FRET peptide cleavage, 3 h. inhibition, % at 7 µM. 370,000 tested, 0.62% active;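 active = inhibition above a per-campaign cutoff equal to the mean of compounds falling between control-based bounds plus 3 SD, cut at about 20% in these data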
FAS TE block: FAS thioesterase (human) inhibition; P49327; recombinant FAS-TE, OMFH fluorogenic substrate, fluorescence endpoint; inhibition, % at 15 µM; 360,000 tested, 0.67% active; AID 602261;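 active = compounds whose normalised, plate-corrected inhibition of enzyme fluorescence in the single-dose primary screen is 50% or more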
ADAM17 inh: inhibits human ADAM17. P78536. recombinant ADAM17, EDANS/DABCYL FRET peptide cleavage. inhibition, % at 6.95 µM. 370,000 tested, 0.83% active. AID 720648;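 active = inhibition above the mean of compounds lying between control limits plus 3 SD, set per campaign, cut at about 8.5% in these data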
ADAM10 ctr: ADAM10 inhibition, counter-screen for ADAM17 exosite hits. shares compounds with ADAM17 inh. recombinant ADAM10, EDANS/DABCYL FRET peptide cleavage, 3 h. inhibition, % at 6.95 µM. 2,900 tested, 47% active;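 active = mean inhibition over the triplicate runs exceeds the activity threshold set in the earlier primary screen, cut at about 20% in these data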
ADAM17 confirm: human ADAM17 inhibition, confirmation | inhibition, % at 6.95 µM | recombinant ADAM17, EDANS/DABCYL QFRET peptide cleavage | 2,900 tested, 65% active | shares compounds with ADAM17 inh | AID 743257;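 active = mean inhibition across replicates above the hit cutoff set in the primary screen, cut at about 8.5% in these data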
Hits are given with their value; – = inactive; · = not tested or not shown. Shown are actives, neighbours in structure and some others; about 4.3% of the full set was active somewhere.

SMILES	NR3A LBD binder	sPLA2-III inh	ADAM10 inh	FAS TE block	ADAM17 inh	ADAM10 ctr	ADAM17 confirm
O=[N+]([O-])c1ccc(OCCCN2CCC(C(O)(c3ccccc3)c3ccccc3)CC2)c(Cl)c1	·	–	–	·	–	·	·
CC(C)(C)c1ccc(-c2nc(NCc3cccnc3)c3ccccc3n2)cc1	–	–	–	–	12.5	–	12.2
COc1ccc2[nH]c3c(c2c1)CCN1C(=O)C(CC(=O)NCCCn2ccnc2)C[C@H](C(=O)N2CCOCC2)[C@@]31CCC1CCCC1 (some centres not stated)	–	–	–	–	–	·	·
Cc1csc(-c2cnn(-c3ccccc3)c2NC(=O)c2ccc(C(F)(F)F)cc2)n1	–	–	–	–	9.3	–	11.2
O=C(CSc1nnc(-c2ccccc2)n1-c1ccc(Cl)cc1)NN=Cc1c[nH]c2ccccc12	·	–	–	·	11	29	12
O=C(CSc1nnc(SCc2cccc3ccccc23)s1)N/N=C/c1c[nH]c2ccccc12	22	–	–	–	12	–	9.9
C[C@@H]1CN([C@@H](C)CO)C(=O)CCCn2cc(nn2)CO[C@H]1CN(C)S(C)(=O)=O	·	–	–	·	–	·	·
CCN(CC)C(=O)C1=C(C)N(Cc2ccc(C(C)(C)C)cc2)C(=O)C(CC(=O)NC(c2ccccc2)c2ccccc2)C1 (configuration not stated)	·	–	–	–	9.3	27	13
Cc1nc2sc(C(=O)NCc3ccc4c(c3)OCO4)c(N)c2c(C)c1Cl	·	–	–	·	–	·	·
CC(C)C[C@H](N)c1cn([C@@H](CCCCN)C(=O)N2CCNCC2)nn1	–	–	–	–	–	·	·
COC(=O)CN(C(=S)Nc1ccc(F)cc1)C1CC(=O)N(c2ccccc2)C1=O (configuration not stated)	–	–	–	–	–	·	·
Cn1c(=O)c(Nc2ccc(O)cc2)c2c3c(cccc31)C(=O)c1ccccc1-2	–	–	–	–	9.2	–	15
O=C(COC(=O)[C@H](Cc1c[nH]c2ccccc12)NC(=O)c1cccs1)NCc1ccccc1	–	–	–	–	–	·	·
CCN1/C(=C\C=C(C(C)=O)C(C)=O)Sc2ccccc21	–	–	–	–	10.1	–	9.1
CC(=O)c1cccc(NC(=O)COC(=O)CCC(=O)c2ccc(F)cc2)c1	–	–	–	–	8.9	–	–
O=[N+]([O-])c1ccc2nc(CNc3nc(N4CCOCC4)nc4c3ncn4-c3ccsc3)[nH]c2c1	·	–	–	·	–	·	·
CC(C)CNC(=O)OCc1cn(Cc2ccc(F)c(F)c2)nn1	·	–	–	·	–	·	·
C[C@@H]1CN([C@H](C)CO)C(=O)c2c(c3ccccc3n2C)-c2ccccc2CO[C@H]1CN(C)Cc1ccc(-c2ccccc2)cc1	·	–	–	–	8.9	–	–
O=C(NC(=S)Nc1ccc(NC(=O)c2ccco2)cc1)c1ccccc1	–	–	–	–	–	·	·
CC(=O)Nc1ccc(NC(=O)c2cc([N+](=O)[O-])cc([N+](=O)[O-])c2)cc1	–	–	–	–	–	·	·
O=C(C(=O)N1CCC(CNC(=O)C2COc3ccccc3O2)CC1)c1cc2ccccc2o1 (configuration not stated)	·	–	–	·	–	·	·
CC(C)OC(=O)N(C)C[C@H]1OCc2cn(nn2)CCCC(=O)N([C@@H](C)CO)C[C@@H]1C	·	–	–	·	–	·	·
CCc1cccc(-n2c(C)cc(O)cc2=O)c1	·	–	–	·	–	·	·
CC(=O)Nc1ccc(OCC(=O)c2ccc(C)cc2C)cc1	–	–	–	–	9.6	–	–
O=[N+]([O-])c1ccc(S(=O)(=O)Nc2nc3ccccc3nc2Nc2ccccc2)cc1	–	–	–	–	–	·	·
SMILES	NR3A LBD binder	sPLA2-III inh	ADAM10 inh	FAS TE block	ADAM17 inh	ADAM10 ctr	ADAM17 confirm
Cc1cc(S(=O)(=O)N2CCC3(CC2)OCCN3S(=O)(=O)c2cccs2)ccc1F	–	–	–	–	12	–	9.2
C/C(=N/NC(=O)Cc1cccs1)c1cccc([N+](=O)[O-])c1	·	–	–	·	–	·	·
COc1cc(/C=C2\SC(=S)N(C(Cc3ccccc3)C(=O)O)C2=O)ccc1O (configuration not stated)	–	–	–	–	–	·	·
COc1ccc([C@H]2CC(=O)C=C(c3ccc(F)cc3OCc3ccccc3)C2)cc1OC	11.5	–	–	–	9.8	–	–
COc1cc(C)c(C)cc1S(=O)(=O)N1CCN(Cc2ccc3c(c2)OCO3)CC1	–	–	–	–	8.8	23	9.3
COc1ccccc1C1CC(c2ccc(Br)cc2)=NN1C(=O)c1cccnc1 (configuration not stated)	–	–	–	–	9.7	–	–
